The whole screen tested about 65,000 compounds, of which about 2,100 (3.2%) showed an effect of 50% or more. The median lay at about -52%. This excerpt belongs to a sample that is enriched for strong results.
Test system: Plasmodium falciparum
Experiment: Screen against P. falciparum Asexual Blood Stage (ABS), at 5uM
Assay type: functional, Dd2
Conditions: tested at 5 uM

| SMILES | INHIBITION [%] |
| --- | --- |
| CC(=O)N1[C@H](CN(C)C)C[C@@H]2CN(C(=O)c3cccc(F)c3)CC[C@@H]21 | -116 |
| CCn1nc(C)c(CN2CCC(c3ccn[nH]3)C2)c1C (stereo not given) | -30.2 |
| CN(Cc1n[nH]c2c1CCCC2)c1nc2c(c(=O)[nH]1)CCNCC2 | 65.3 |
| Cc1cc(-c2nccs2)nc(C2CCN(Cc3cccs3)CC2)n1 | 16.1 |
| CN(C)C(CNS(=O)(=O)c1cc(F)ccc1F)c1cccn1C (stereo not given) | 54.6 |
| COC(=O)N1CCC2(CC1)CC(c1ccccc1)CN(C)C2 (stereo not given) | -17.2 |
| CC(C)n1nc2c(cc1=O)CN(c1ncnc3ccsc13)CC2 | -31 |
| c1ccc(Cc2noc(CCNC3CCOC4(CCOCC4)C3)n2)cc1 (stereo not given) | -43.3 |
| O=C(CC1CC1)N1CC[C@H]2[C@@H]1CCC(=O)N2c1cccnc1 | -27.5 |
| Cc1occc1C(=O)N1C[C@@H]2CCCO[C@@H]2[C@H](NC(=O)CC2CC2)C1 | -27.2 |
| O=C(CC1C=CCC1)Nc1ncn(CC(=O)N2CCCCCC2)n1 (stereo not given) | 23.2 |
| O=C1COC2(CCN(Cc3ccoc3)CC2)CN1c1ccsc1 | -66 |
| Cn1cnc2c1C(COCC1CC1)CN(C(=O)c1cscn1)C2 (stereo not given) | -46.3 |
| CC(C(=O)Nc1ccc(N2CCOCC2)nc1)n1cncn1 (stereo not given) | -27 |
| CN1CCCN(c2nc(C3CC3)ns2)CC1 | -0.753 |
| c1ccc2c(c1)cnn2CCCNC1CCOC2(CCOCC2)C1 (stereo not given) | 68.9 |
| Cc1cccc(C(C(=O)N(C)Cc2cc(C)no2)N(C)C)c1 (stereo not given) | 49.9 |
| N#CC1CCCN(c2ncnc3c2CCN(Cc2ccccc2)CC3)C1 (stereo not given) | -71.7 |
| COc1ccc(CN2CCc3sccc3C2C)cc1CN1CCOCC1 (stereo not given) | 56.1 |
| CCCc1cnc(C)nc1N1CCC(Cn2cc(CO)nn2)CC1 | -65.7 |
| COc1c(CNC2CCc3c(F)cccc32)c(C)nn1C (stereo not given) | -21.6 |
| COc1cccc(-c2noc(C3CCN(Cc4ccccc4F)C3)n2)c1 (stereo not given) | -118 |
| COc1cc(F)ccc1-c1ncccc1NC(=O)C(C)C | -81.8 |

| SMILES | INHIBITION [%] |
| --- | --- |
| CN1CCN(C2CCN(Cc3nnc(C(C)(C)C)o3)CC2)C1=O | -117 |
| c1ccc(CCNc2cccc(C3CCCNC3)n2)cc1 (stereo not given) | 66.8 |
| N#CCCN(C(=O)CN1CCCC1c1ccsc1)c1ccccc1F (stereo not given) | 69.7 |
| COCCNC(=O)Nc1cccc2c1CCN(S(C)(=O)=O)C2 | -3.2 |
| Cn1cc(CN2CCCC23CCN(c2nc4ccccc4s2)CC3)cn1 | 51.7 |
| Cc1ccc(OCCN2CCCC(c3cc(C(N)=O)[nH]n3)C2)cc1 (stereo not given) | -109 |
| CN(C)[C@@H]1CCN(S(C)(=O)=O)[C@H]1Cc1ccccc1 | 19.4 |
| Cc1ccccc1N1CC2(CCN(c3nncs3)C2)CC1=O (stereo not given) | -152 |
| CCN1CCN(C)C(=O)C12CCN(Cc1cccc(C)c1)CC2 | 41.8 |
| Cc1ccc(CN2CC[C@H]3OCC[C@@H](C(=O)N4CCCCO4)[C@@H]3C2)o1 | -9.16 |
| CCN1CCN(c2ccccc2NC(=O)N(C)C2CCSC2)CC1 (stereo not given) | 37.6 |
| CC(O)(CN1CCN(CCO)CC1)c1cccc(C(F)(F)F)c1 (stereo not given) | 45.7 |
| COCCNC(=O)[C@H]1CN(c2nnc(C)s2)C[C@H]2OCC[C@@H]12 | -167 |
| c1cncc(CN2CC[C@@H]3[C@@H]2CCN3Cc2ccc3c(c2)OCO3)c1 | 59.5 |
| Cc1nc(NCc2cccnc2)cc(C2COCCN2)n1 (stereo not given) | -124 |
| c1cnc(N2CCC3(COCc4cnc(-c5cccnc5)nc43)C2)nc1 (stereo not given) | -78.5 |
| O=C(N1CCOCC1)[C@@]12CCO[C@@H]1CCN(Cc1cccc(F)c1)C2 | -26.7 |
| COc1ccc(C(NCc2cccc(C#N)c2)C2CC2)cc1 (stereo not given) | 48.3 |
| COc1ccc(Cl)cc1CCNC(=O)N(C)CC1CCOC1 (stereo not given) | -102 |
| Cc1cc2c(cc1Cl)C=CC1(CCN(C(=O)N3CCOCC3)CC1)O2 | -24 |
| Cc1c[nH]c(CN2CCOC(c3ccc(Cl)cc3)C2)c(C)c1=O (stereo not given) | -11.4 |
| CN(Cc1cccnc1)C(CO)c1cccc(Br)c1 (stereo not given) | -135 |
| N#Cc1cccc(CN2CCC3(CC2)CC(c2ccncc2)C(=O)N3)c1 (stereo not given) | -29.8 |

| SMILES | INHIBITION [%] |
| --- | --- |
| CN(CC1CCN(CCO)CC1)CC(O)c1ccc(F)cc1F (stereo not given) | 56.7 |
| Cn1cc(CNCCOc2ccc(F)c(F)c2)c(-c2cccnc2)n1 | 54.4 |
| Cc1nccn1CCCn1cncc1-c1ccc2c(c1)CCCN2C | -15.5 |
| c1ccc(CCNC2CCc3ncnn3C2)nc1 (stereo not given) | -209 |
| COCCN1C[C@@H]2CN(S(=O)(=O)c3cccs3)C[C@@H]2C1=O | -43.2 |
| CN1CCC2(C=C(C(=O)N(C)C)c3ccccc32)CC1 | 61.5 |
| CCS(=O)(=O)CCNC1CCN(c2nc3ccc(Cl)cc3s2)CC1 | -52 |
| COCCN1CCC2(CC1)CC(NC(=O)C(C)C)c1ccccc1O2 (stereo not given) | -12.4 |
| COc1nn(C)c2c1CCCN(C(=O)c1ccc3ccccc3n1)C2 | -94.4 |
| CSCC(=O)N(C)Cc1noc(-c2ccccc2)n1 | -229 |
| Cc1cccc(CN2CCCC3(CCC(=O)N3CCN(C)C)CC2)n1 (stereo not given) | 45.5 |
| O=C(NCCO)NCC(c1ccccc1)N1CCc2sccc2C1 (stereo not given) | -6.62 |
| CN(Cc1ccsc1)C(=O)c1cc2c([nH]c1=O)CCCC2=O | -198 |
| CN(C)C(=O)Cc1nc(CN2CCOC(Cn3cccn3)C2)cs1 (stereo not given) | -56 |
| O=C(NCCc1ccccn1)[C@@H]1CC[C@@H]2[C@@H](CCN2Cc2ccoc2)O1 | -60.9 |
| CN(C)C(=O)C1CN(Cc2ccsc2)Cc2ccnn2C1 (stereo not given) | -99.4 |
| COc1cc(CNCc2c(C(C)C)nn(C)c2N(C)C)ccn1 | -67.4 |
| Fc1cccc(CN2CCOC3(COCCN(CC4CC4)C3)C2)c1 (stereo not given) | 63.4 |
| CN(C)CC1(O)CCN(S(=O)(=O)c2ccc(F)c(F)c2)C1 (stereo not given) | 20.7 |
| Cc1ncc(CN(C)CC(O)c2ccc(Br)cc2)s1 (stereo not given) | 22.6 |
| Cc1nc(CN2CCN(c3nc4c(s3)c(C)nn4C)CC2)cs1 | -145 |
| CN1CCCC2(CCN(Cc3cncn3C3CCCCC3)C2)C1=O (stereo not given) | -28.7 |
| CCCN(CCC)c1ncc(S(=O)(=O)c2ccc(OC)cc2)c(N)n1 | 67.6 |

| SMILES | INHIBITION [%] |
| --- | --- |
| O=C(NCCn1ccnc1)N1CCCC1c1ccc2c(c1)OCCO2 (stereo not given) | 51.2 |
| Cc1nc2c(c(N(C)Cc3ccccc3-n3cccn3)n1)CCNCC2 | -3.02 |
| O[C@@H]1C[C@H]2CN(Cc3ccccc3Cl)[C@H](Cc3ccccc3)CN2C1 | 56.3 |
| COc1ccc(CN2CCCC(N3CCCC3)C2)cc1Cn1cncn1 (stereo not given) | -34.2 |
| Cn1cc(CN2CCOC3(CCCN(c4cccc(F)c4)C3)C2)cn1 (stereo not given) | -5.32 |
| COCC(=O)N1CCC2(CCC2NS(=O)(=O)c2ccccc2)CC1 (stereo not given) | -23.9 |
| Cc1c[nH]nc1C1CCCCN1C(=O)CCn1nccc1C (stereo not given) | -97 |
| CC(=O)c1cc(CN2C[C@@H](NS(=O)(=O)N(C)C)[C@H](C(C)C)C2)cs1 | 32.8 |
| CC(C)NC(=O)c1sc2ccccc2c1C1CCC(CN)CC1 (stereo not given) | 0.324 |
| c1ccc(C2(CNCc3cnc(N4CCOCC4)nc3)CC2)cc1 | -22.6 |
| CC(C)(CNC(=O)C(C)(C)c1ccccc1F)C(N)=O | -83 |
| Cc1cc(F)cc(S(=O)(=O)NCCCN2CCC(O)CC2)c1 | -34.8 |
| CCCc1noc(CN2CCN(CCO)CC2)n1 | 50.5 |
| O=C(NCCn1ccnc1)N1CCCC1c1ccncc1 (stereo not given) | -10 |
| COCCNCc1cc2c(C)cc(C)cc2n2c(=O)n(C)nc12 | -43 |
| COCCn1ccnc1CN1CCc2[nH]cnc2C1c1ccccn1 (stereo not given) | -11.9 |
| Cc1nnc(Nc2cccc(C3CCN(Cc4ncc[nH]4)CC3)n2)s1 | 31.6 |
| NC(=O)C1CCN(c2nc3nccc(-c4cccnc4)c3c(=O)[nH]2)CC1 | -16.2 |
| Cc1cc(C(=O)NCc2ccnc(N3CCN(C)CC3)c2)sc1C | -5.05 |
| CC(O)CNCc1c[nH]nc1-c1cc2ccccc2o1 (stereo not given) | -15.3 |
| C[C@@H]1CN(c2nc(N)nc3c2CCC3)CC[C@@]1(O)C1CCC1 | 68.5 |
| CC(C)C(=O)NCCC(=O)N1CCN(c2ccccn2)CC1 | -172 |
| COCC1CN(C(=O)COc2ccccc2)Cc2ncn(C)c21 (stereo not given) | -14.4 |

| SMILES | INHIBITION [%] |
| --- | --- |
| COc1ccc(CNC(C)c2ccc(Cl)c(Cl)c2)c(OC)c1OC (stereo not given) | 66 |
| COc1ccccc1C1(C(=O)NCCN2CCCCC2)CCOCC1 | -35.3 |
| COc1ccc2c(c1)OC1(CCN(Cc3ccc(F)cc3)CC1)CC2=O | -50.5 |
| Cc1cc(C)n(CC2CCCN2C(=O)c2ccc3[nH]cnc3c2)n1 (stereo not given) | -163 |
| Cc1cc(C)n(CC2CCCN2C(=O)c2cn[nH]c2C)n1 (stereo not given) | -90 |
| Cc1cnn(CC2CN(Cc3cccc(OC(C)C)c3)CCO2)c1 (stereo not given) | 35.5 |
| C[C@@H]1CN(Cc2cc(C3CCCCC3)no2)CC[C@]1(C)O | -6.78 |
| CC(O)CN1CCC(CNCc2ccccc2C(F)(F)F)CC1 (stereo not given) | 48.3 |
| Cc1nc(-n2cnnc2)ccc1-c1cccc2c1CCNC2 | 68.7 |
| Cc1cccc(C2CCCCCN2Cc2cn(C)nc2C)c1 (stereo not given) | 35.4 |
| COc1cc(OC)nc(N2CCCC(c3nccn3CCN(C)C)C2)n1 (stereo not given) | -23.1 |
| O=C1CN(c2ccc(CNc3cncc(-n4cccn4)n3)cc2)CCN1 | 52 |
| O=C(c1cccn1-c1ccc2c(c1)OCCO2)N1CCCC1 | 9.62 |
| Cc1nc(CNC2CCN(Cc3ccccc3)C2)sc1C (stereo not given) | 7.17 |
| N#Cc1ccc(CNc2cnn(CCN3CCOCC3)c2)cc1 | -16.7 |
| Cc1ccnc(NCc2cn3nc(C)sc3n2)n1 | -114 |
| Cc1ccc(CN(Cc2c[nH]cn2)C2CC(C)(C)NC(C)(C)C2)o1 | -50.8 |
| c1ccc(N2CCC(NCCc3ccc(-n4cccn4)cc3)CC2)nc1 | 39.6 |
| O=C(NC[C@H]1OC[C@@H](N(CC2CC2)CC2CC2)[C@@H]1O)Nc1ccccc1 | 64.8 |
| CN1CCCCC1c1cncc(N2CCC(O)CC2)n1 (stereo not given) | -68.9 |
| CN(Cc1noc(C2CC2)n1)C1CCN(Cc2cccc(F)c2F)C1 (stereo not given) | 26.6 |
| CCC(NC(=O)NCc1cccc(N(C)C)n1)c1nccs1 (stereo not given) | -84.7 |
| CCc1nc(C2CCCN2CCS(=O)(=O)c2ccccc2)no1 (stereo not given) | 60 |

Source: ChEMBL document CHEMBL4513216, “Probing the Open Global Health Chemical Diversity Library for Multistage-Active Starting Points for Next-Generation Antimalarials” (ACS Infect Dis, 2020)
